The values that follow come from ChEMBL document CHEMBL4808148, “HDAC6 screening dataset using tau-based substrate in an enzymatic assay yields selective inhibitors and activators” (2021).

The target in test [1] is T1, Protein deacetylase HDAC6 (Homo sapiens) (UniProt Q9UBN7).
T1 sequence (whole entry): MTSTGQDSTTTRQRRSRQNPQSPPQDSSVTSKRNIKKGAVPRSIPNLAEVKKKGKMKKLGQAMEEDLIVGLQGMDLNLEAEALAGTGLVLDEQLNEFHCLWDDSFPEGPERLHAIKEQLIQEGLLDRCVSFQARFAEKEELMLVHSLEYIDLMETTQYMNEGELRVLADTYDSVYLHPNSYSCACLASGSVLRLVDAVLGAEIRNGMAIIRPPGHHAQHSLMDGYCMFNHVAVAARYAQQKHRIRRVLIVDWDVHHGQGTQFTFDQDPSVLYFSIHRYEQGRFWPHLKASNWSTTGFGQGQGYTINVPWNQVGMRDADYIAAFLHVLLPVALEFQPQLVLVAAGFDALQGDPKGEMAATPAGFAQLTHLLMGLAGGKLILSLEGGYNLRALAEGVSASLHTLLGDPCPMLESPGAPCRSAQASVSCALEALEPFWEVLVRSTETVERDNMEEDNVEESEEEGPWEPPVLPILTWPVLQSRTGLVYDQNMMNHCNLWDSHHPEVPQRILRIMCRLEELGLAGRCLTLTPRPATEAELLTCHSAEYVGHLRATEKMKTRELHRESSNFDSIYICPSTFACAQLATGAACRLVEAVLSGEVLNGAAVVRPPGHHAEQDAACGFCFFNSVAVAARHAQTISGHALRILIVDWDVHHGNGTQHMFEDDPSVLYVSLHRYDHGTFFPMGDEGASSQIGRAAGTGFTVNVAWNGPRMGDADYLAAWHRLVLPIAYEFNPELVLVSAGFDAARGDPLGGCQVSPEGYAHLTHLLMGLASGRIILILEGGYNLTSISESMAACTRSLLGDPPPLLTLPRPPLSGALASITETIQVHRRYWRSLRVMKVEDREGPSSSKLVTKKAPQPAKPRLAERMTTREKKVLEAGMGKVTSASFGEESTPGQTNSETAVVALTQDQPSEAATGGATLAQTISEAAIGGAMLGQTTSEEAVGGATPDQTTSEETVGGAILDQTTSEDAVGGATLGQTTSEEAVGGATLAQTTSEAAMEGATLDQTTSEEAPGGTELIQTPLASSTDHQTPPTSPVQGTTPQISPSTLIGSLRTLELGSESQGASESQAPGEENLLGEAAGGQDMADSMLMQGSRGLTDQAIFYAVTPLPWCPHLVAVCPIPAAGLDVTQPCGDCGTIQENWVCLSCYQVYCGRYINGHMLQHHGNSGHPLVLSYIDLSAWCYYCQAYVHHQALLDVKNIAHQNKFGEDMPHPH
The following applies: at 10 µM.

The target in test [2] is Protein deacetylase HDAC6 (Homo sapiens) (UniProt Q9UBN7). The conditions noted are these: at 10 µM. This is another data set of the same source.

The whole screen tested about 5,600 compounds, of which about 390 (7%) showed an effect of 50% or more. The entries come from a sample that favours strong results as a whole. Non-standard residues stand in square brackets, D forms with d. Residues, ends and D or L forms follow the SMILES beside them. dPhe(4-Cl) = N[C@H](Cc1ccc(Cl)cc1)C(=O)O; d2Nal = N[C@H](Cc1ccc2ccccc2c1)C(=O)O; dCit = NC(=O)NCCC[C@@H](N)C(=O)O; d3Pal = N[C@H](Cc1cccnc1)C(=O)O

By inhibition is commonly meant the relative decrease from the control value, in per cent. Regarding `Cc1c(C2CCN(CCc3ccccc3)CC2)noc1-c1ccc(Cl)cc1`, the inhibition in test [1] was 5.51%.

As for `CS(=O)(=O)c1ccc([C@@H](CC2CCCC2)C(=O)Nc2nccs2)cc1`, in test [1], the inhibition is -9.75%.

Take `O=C(OC(C(F)(F)F)C(F)(F)F)N1CCN(Cc2cccc(Oc3ccccc3)c2)CC1`: the inhibition in test [1] is -8.39%.

For the compound `O=C(O)COCCN1CCN([C@H](c2ccccc2)c2ccc(Cl)cc2)CC1`, the inhibition in test [1] came out at -6.59%.

For `CN1c2cc3c(cc2N=C(c2ccc(C(=O)O)cc2)c2ccccc21)C(C)(C)CCC3(C)C`, the inhibition in test [1] was 27.7%.

For the compound `COc1ccc(OC)c(CN(C(C)=O)c2cc(F)ccc2Oc2ccccc2)c1`, the inhibition in test [1] was 1.27%.

For `O=C(c1ccccc1)c1ccc2n1CCC2C(=O)O` (stereo not drawn), the inhibition in test [1] stood at 66.7%.

On to `C=Cc1cc(O)cc2nc(-c3ccc(O)c(F)c3)oc12`, for which the inhibition in test [1] came to -4.14%.

On to `CCN1CCN(Cc2ccc(Nc3ncc(F)c(-c4cc(F)c5nc(C)n(C(C)C)c5c4)n3)nc2)CC1`, for which the inhibition in test [1] was found to be -7.99%.

`C#Cc1c[nH]c(=O)[nH]c1=O`: the inhibition in test [1] was -6.92%.

As for `CCC(C)(C)c1ccc(CC(C)CN2C[C@@H](C)O[C@@H](C)C2)cc1` (stereo partly drawn), the inhibition in test [1] was -1.12%.

On to `CC(C)NC(=O)c1ccc(C#Cc2ccncc2)cn1`, for which the inhibition in test [1] is -5.33%.

Turning to `CCCCCCCCCCCCCCCCCCCCCC(=O)O`, the inhibition in test [1] is -9.27%.

On to `COc1cccc(NC(=O)/C=C/c2ccc(Cl)cc2)c1`, for which the inhibition in test [1] was 99.9%.

In the case of `NC(=O)[C@H]1CCS[C@@H]2C[C@]3(CCCN3C(=O)Cc3ccc(NC(=O)COc4ccc(Cl)cc4Cl)cc3)C(=O)N12`, the inhibition in test [1] was 3.16%.

On to `CC(=O)N[C@H](Cc1ccc2ccccc2c1)C(=O)N[C@H](Cc1ccc(Cl)cc1)C(=O)N[C@H](Cc1cccnc1)C(=O)N[C@@H](CO)C(=O)N[C@@H](Cc1ccc(O)cc1)C(=O)N[C@H](CCCNC(N)=O)C(=O)N[C@@H](CC(C)C)C(=O)N[C@@H](CCCNC(=N)N)C(=O)N1CCC[C@H]1C(=O)N[C@H](C)C(N)=O` (Ac-[d2Nal][dPhe(4-Cl)][d3Pal]SY[dCit]LRP[dA]-NH2), for which the inhibition in test [1] was found to be 30.9%.

Consider `c1ccc(CNCc2ccc(CN3CCCNCCNCCCNCC3)cc2)nc1`, for which, in test [1], the inhibition is -1.23%.

`CN1CCN(CC/C=C2/c3ccccc3Sc3ccc(S(=O)(=O)N(C)C)cc32)CC1`: the inhibition in test [1] came to 30.4%.

For `NCCNS(=O)(=O)c1ccc(Cl)c2ccncc12`, the inhibition in test [1] came out at 8.69%.

As for `COc1ccc2[nH]c([S@@+]([O-])Cc3ncc(C)c(OC)c3C)nc2c1`, the inhibition in test [1] came to 26.7%.

For the compound `O=C1CC2(CCCC2)CC(=O)N1CCCCNCC1COc2ccccc2O1` (stereo not drawn), the inhibition in test [1] is 18.1%.

For the compound `Nc1ccc2ncnc(NCCc3ccc(Oc4ccccc4)cc3)c2c1`, in test [1], the inhibition worked out at 58%.

On to `C=C1/C(=C\C=C2/CCC[C@]3(C)[C@@H]([C@H](C)/C=C/[C@@H](O)C4CC4)CC[C@@H]23)C[C@@H](O)C[C@@H]1O`, for which the inhibition in test [1] worked out at 1.78%.

On to `COC(=O)c1ccc(O)cc1`, for which the inhibition in test [1] is 16.3%.

With `COc1ccccc1OCC(O)CO` (stereo not drawn), the inhibition in test [1] came out at -8.39%.

On to `CNC(=O)c1cc2c(cn1)[nH]c1ccccc12`, for which the inhibition in test [1] was 71.2%.

For `O=c1[nH]c2ccccc2n1C1CCN(CCOc2ccccc2)CC1`, in test [1], the inhibition is 20.9%.

In the case of `O=C(O)CCNc1cc(N2CCc3ccccc3CC2)nc(-c2cccnc2)n1`, the inhibition in test [1] was -1.98%.

With FLUPENTIXOL, CHEMBL6066864, the inhibition in test [2] turned out to be 88.9%.

Regarding CYANOCOBALAMIN, CHEMBL2110563, the inhibition in test [2] was -2.71%.

In the case of BLEOMYCIN SULFATE, CHEMBL6067493, the inhibition in test [2] amounted to 23.1%.

For `NC(=O)N/N=C/c1ccc([N+](=O)[O-])o1`, the inhibition in test [1] is -5.79%.

With `N=C(N)SCCc1ccc(OCc2ccc([N+](=O)[O-])cc2)cc1`, the inhibition in test [1] is 9.62%.

In the case of `CCOc1ccccc1C(N)=O`, the inhibition in test [1] was 18.7%.

Consider `Cc1ccc([C@@H]2O[C@H](CO)[C@@H](O)[C@H](O)[C@H]2O)cc1Cc1ccc(-c2ccc(F)cc2)s1`, for which the inhibition in test [1] worked out at -5.59%.

Consider `COc1ccc(-c2csc(NC(=O)[C@H]3CCCCN3S(=O)(=O)c3ccc(C)cc3)n2)cc1`, for which, in test [1], the inhibition came out at 0.15%.

`COc1cc(COc2cc(N)c(Cl)cc2C(=O)CCC2CCN(CCNS(C)(=O)=O)CC2)cc(OC)c1`: in test [1], the inhibition is 28.1%.

With `O=C(O)C[C@H]1CC[C@H](c2ccc(-c3ccc(Nc4ccc(C(F)(F)F)nc4)cn3)cc2)CC1`, in test [1], the inhibition was determined as 17.5%.

`O=C(Nc1ccc(O)cc1)c1ccccc1O`: the inhibition in test [1] stood at 85.3%.

Take `CCCCCCN(CCCCCC)C(=O)Cc1c(-c2ccc(F)cc2)[nH]c2ccccc12`: in test [1], the inhibition is 0.87%.

On to “Chlorophyllin (sodium copper salt), CHEMBL5308389”, for which the inhibition in test [2] amounted to 19.3%.

For the compound “CHLOROPHYLLIDECOPPER COMPLEX SODIUM SALT, CHEMBL5308389”, in test [2], the inhibition came to 8.12%.

Take BISMUTH SUBSALICYLATE, CHEMBL1120: in test [2], the inhibition was 12.2%.

As to `O=c1[nH]c([C@@H]2CCCN2)nc2c1oc1ccc(Cl)cc12`, the inhibition in test [1] came out at -8.21%.

`O=C(O)C1=CC(O)C(O)[C@H](O)C1` (stereo partly drawn): the inhibition in test [1] was 11.8%.

Take `C[C@H]1[C@H](C)CC[C@]2(C(=O)O)CC[C@]3(C)C(=CC[C@@H]4[C@@]5(C)C[C@@H](O)[C@H](O)C(C)(C)[C@@H]5CC[C@]43C)[C@H]12`: the inhibition in test [1] is -2.75%.

As to `O=C(Nc1cccc2cccnc12)c1ccc(N2C(=O)[C@@H]3[C@H](C2=O)[C@@H]2C=C[C@H]3C2)cc1`, the inhibition in test [1] is 56.2%.

Turning to `FC(F)(F)c1ccccc1-c1cc(C(F)(F)F)c2[nH]c(C3=NOC4(CCCCC4)C3)nc2c1`, the inhibition in test [1] is -8.26%.

For the compound `NC(Cc1ccc(Cl)cc1)C(=O)O` (racemic), the inhibition in test [1] is 19.5%.

Consider `C[C@H]1CN(C[C@H](Cc2ccccc2)C(=O)NCC(=O)O)CC[C@@]1(C)c1cccc(O)c1`, for which, in test [1], the inhibition amounted to 72.7%.

In the case of `CN(C)C(=O)N[C@H]1CC[C@H](CCN2CCN(c3cccc(Cl)c3Cl)CC2)CC1`, the inhibition in test [1] amounted to 18.9%.

For the compound `C/C=C\C1=C(C(=O)O)N2C(=O)C(NC(=O)C(N)c3ccc(O)cc3)C2SC1` (stereo not drawn), in test [1], the inhibition is -7.76%.

Consider `COc1ccccc1Oc1c(NS(=O)(=O)c2ccc(C(C)(C)C)cc2)nc(-c2ncccn2)nc1OCCO`, for which, in test [1], the inhibition was 22.5%.

Take `CCC(C)(C)C(=O)C(=O)N1CCC[C@H]1C(=O)OCCCc1cccnc1`: the inhibition in test [1] is -5.62%.

As for `O=c1c2ccccc2nc2n1CCCCC2`, in test [1], the inhibition amounted to 111%.

`CC[N+](CC)(CC)CCC(O)(c1ccccc1)C1CCCCC1` (stereo not drawn): the inhibition in test [1] turned out to be 43.5%.

For the compound `c1cc(CN2CCCCC2)cc(OCCCNc2nc3ccccc3s2)c1`, in test [1], the inhibition was 59.6%.

For the compound `CC(=O)Oc1ccccc1C(=O)Oc1ccccc1C(=O)O`, in test [1], the inhibition was 41%.

Take `Nc1nc(OCC2CCCCC2)c2nc[nH]c2n1`: the inhibition in test [1] was found to be 33.5%.

In the case of `CC(C)(C)C1CCc2c(sc(NC(=O)c3ccco3)c2C(=O)O)C1` (stereo not drawn), the inhibition in test [1] came out at 102%.

With `Nc1ccc(F)cc1NC(=O)c1ccc(CNC(=O)/C=C/c2cccnc2)cc1`, in test [1], the inhibition is -6.65%.

Turning to `CCOC(=O)C1=C(C)NC(=S)NC1c1cccc(O)c1` (stereo not drawn), the inhibition in test [1] amounted to 7.87%.

On to `COc1cc(Nc2nc3ccccc3nc2NS(=O)(=O)c2ccc(NC(=O)c3ccc(C)c(OC)c3)cc2)cc(OC)c1`, for which the inhibition in test [1] was 17.4%.
